In the library only some 7.5% were active in any assay of this set; here they are far more common.
FMDV inh = foot and mouth disease virus antiviral activity; FMDV antiviral cell-based qHTS; Potency, µM (doses to about 57.9 µM), for inactives: at the top dose activity change, negative = inhibition, hits mostly inhibitors; hit rate 1.2% among 410,000; AID 1159524; calls by dose curve; tested in HEK293T cells; also: read-out not given here; potency is read from the fitted curve at half-maximal effect; nearly all actives have a fitted effect of over 45% in size
Giardia FBPA inh = blocks Giardia fructose-bisphosphate aldolase activity | A8B2U2 | purified Giardia FBPA | Potency, µM (top dose mostly 59.6 µM), for the others: at the highest dose activity, negative = inhibition, most hits filed as inhibitors | hit rate 0.71% among 290,000 | AID 2451; also: potency is read from the fitted curve at half-maximal effect; nearly all actives have a fitted effect of over 55% in size
Target sequence (A8B2U2 whole entry, looked up): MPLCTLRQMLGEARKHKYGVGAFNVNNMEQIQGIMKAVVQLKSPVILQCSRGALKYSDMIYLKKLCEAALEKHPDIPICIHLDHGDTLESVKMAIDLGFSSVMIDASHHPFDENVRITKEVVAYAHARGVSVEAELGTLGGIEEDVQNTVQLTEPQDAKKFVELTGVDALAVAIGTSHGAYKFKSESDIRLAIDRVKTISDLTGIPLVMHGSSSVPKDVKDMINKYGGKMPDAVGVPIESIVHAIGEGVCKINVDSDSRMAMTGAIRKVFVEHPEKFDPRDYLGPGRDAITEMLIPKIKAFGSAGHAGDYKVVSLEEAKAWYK
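Giardia FBPA (40 nM reagent) was preincubated 10 min at RT with compound (up to 57.5 uM final), then substrate plus GAPDH/TPI/NAD/arsenate coupling system with diaphorase/resazurin was added; resorufin fluorescence (525/598 nm) was read after 20 min.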
HCV inh = HCV inhibition; Huh7.5.1 HCVcc-Cre infection, luciferase reporter, 44 h; AID 651820; hit rate 3.4% among 340,000; Potency, µM (series often up to 41.8 µM), for inactives: top-dose activity change, negative = inhibition, usual class: inhibitors; also: potency is read from the fitted curve at half-maximal effect
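Infectious HCV cell culture screen: compound-treated cells (1,000/well, pre-plated 4 h) are infected with HCVcc-Cre at roughly 0.5 moi and grown 44 h. Infection is quantified by luciferase signal after 15 min substrate incubation at room temperature.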
VACV Venus inh = inhibitors of vaccinia virus (Venus reporter) | Vaccinia virus Venus reporter expression, fluorescence | Potency, µM (titrated, usually from 36.5 µM), for inactives: top-dose activity change, negative = inhibition, usual class: inhibitors | hit rate 0.46% among 330,000; calls by dose curve; tested in A549 cells; also: potency is read from the fitted curve at half-maximal effect; nearly all actives have a fitted effect of over 30% in size
Vaccinia mCherry = vaccinia inhibition (mCherry reporter); Vaccinia virus mCherry reporter infection, fluorescence; Potency, µM (doses to about 36.5 µM), for the others: top-dose activity change, negative = inhibition, actives largely listed as inhibitors; hit rate 0.63% among 310,000; AID 720579; calls by dose curve; tested in A549 cells; also: potency is read from the fitted curve at half-maximal effect; nearly all actives have a fitted effect of over 35% in size
HCMV antiviral = blocks human cytomegalovirus replication; HFF cells, HCMV-luciferase reporter, 72 h; stronger effect = lower value; activity change, negative = inhibition, % at 57.5 µM; hit rate 4.5% among 410,000; AID 1259415; in the data active = activity change below about -60%; inconclusive = no clear call, values can overlap the other calls; inactive = above about -39%
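Compounds were evaluated in HFFs infected with an HCMV luciferase reporter virus (MOI 1 PFU/cell). Luciferase in lysates collected 72 h post infection served as the replication measure.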
Active calls of the source: *; i = inactive; u = inconclusive; x = no result given; [ ] = remark or other dose. Unless noted, calls follow the shape of the dose curve; as a rule, active = well fitted curve in the direction sought with a large enough effect; inconclusive = small, poorly fitted or top-dose-only effect, or another doubt; inactive = no such curve, though single readings can be large; an effect the other way counts as inactive or inconclusive. % is scaled to controls: 0 for no effect and ±100 for the full control effect.

SMILES | FMDV inh | Giardia FBPA inh | HCV inh | VACV Venus inh | Vaccinia mCherry | HCMV antiviral
COC(=O)C(Cc1ccc(N(CCCl)CCCl)cc1)N=Cc1ccccc1O (stereo not drawn) | u | 4% | u | u | -23% | -103*
COc1ccc(-c2c(-c3ccc(OC)nc3)c3ccccc3n2C)cc1 | -2% | x | 22µM* | -15% | -2% | 30
c1ccc2sc(N3CCN(Cc4ccc5c(c4)OCO5)CC3)nc2c1 | 17% | 0% | x | -10% | -23% | x
O=C1C=CC(=O)c2c(O)cccc21 | 1% | u | x | -15% | -21% | x
OC1(c2ccc(F)cc2)CCNC1 (stereo not drawn) | 12% | 0% | 6% | x | x | -66*
O=S1(=O)c2ccc(Br)cc2N2CCC[C@H]2CN1Cc1ccccc1 | -22% | x | u | -13% | -4% | -35
CCC1=C(CC2NCCc3ccccc32)CC2c3cc(OC)c(OC)cc3CCN2C1 (stereo not drawn) | u | x | u | 3.5µM* | 3.5µM* | -100*
C=CCSC(=S)NC1CCS(=O)(=O)C1 (stereo not drawn) | 13µM* | -8% | 5% | -17% | -25% | u
CCCCCCc1c(C)c2c(cc(C)c3c(C)coc32)oc1=O | -14% | x | x | 6% | -15% | 2
Cc1ccc(F)c(S(=O)(=O)NC(=O)C2(C)CCN2C(=O)c2ccc(C(F)(F)F)nc2C)c1 (stereo not drawn) | -12% | x | x | 7% | -1% | -87*
Cc1cccc(NC(=O)NNC(=O)c2cc3ccccc3cc2O)c1C | 17% | 6% | -1% | -1% | 0% | -21
COC(=O)Cc1ccc(OC2(C)CCN(Cc3ccccc3)C2)cc1 (stereo not drawn) | -19% | x | x | 8% | 0% | -18
COc1ccc(OC)c(-c2cc(C3CCN(c4cc(Cl)nc(N)n4)CC3)[nH]n2)c1 | 18µM* | -2% | u | u | 13µM* | -89*
CCN(CC)c1ccc(CNc2ccc3c(c2)ncn3C(C)(C)C)cc1 | 26% | 5% | -28% | -16% | u | -68*
CCC(C#N)(CC)P(=S)(c1ccccc1)c1ccccc1 | -11% | 7% | 1% | -17% | -2% | -73*
COc1ccc(-c2cc3cc(OC)c(OC)cc3c(C)n2)cc1 | 30% | -18% | 14µM* | -2% | 14% | 14
O=C(Cn1cnc2ccccc2c1=O)NNC(=O)c1ccccc1 | 0% | -9% | -15% | -17%[7.34 µM] | 0%[7.34 µM] | -6
Cc1cccn2c(=O)c(/C=C(\C#N)C(N)=O)c(N3CCN(Cc4ccc5c(c4)OCO5)CC3)nc12 | u | -3% | u | u | -11% | -80*
NC(=O)c1cccc(-c2ccnc3c2CC(C(=O)Nc2cccc(C(F)(F)F)c2)O3)c1 (stereo not drawn) | 28µM* | x | x | -23% | -20% | -22
CN(Cc1ccccn1)Cc1nc(Cc2ccccc2Cl)no1 | 1% | 2% | 2% | -12% | -2% | u
COc1ccc(N/N=C(\C#N)C(N)=O)cc1 | 24% | -18% | 5% | 4% | -7% | 36
Cc1ccc(SSc2cc(C)ccc2N)c(N)c1 | 14% | x | u | -11% | -8% | -81*
COc1ccc(CCNC(=O)c2ccc3c(c2)N(Cc2cc(C)ccc2C)C(=O)c2ccccc2S3=O)cc1OC (stereo not drawn) | -20% | x | x | -20% | -27% | -11
CN1CCc2c(OCc3ccc(F)cc3)cccc2C1=O | -9% | -9% | u | -5% | -2% | 51
O=C(NC1CCCCC1)[C@H](CSCc1ccccc1)N1Cc2ccccc2C1=O | 0% | -2% | -14% | -14% | 19% | -60*
SMILES | FMDV inh | Giardia FBPA inh | HCV inh | VACV Venus inh | Vaccinia mCherry | HCMV antiviral
N#C/C(=N/Nc1ccc(OC(F)(F)F)cc1)C(N)=S | 10% | 0% | u | x | x | -98*
CC1=NN(c2ccccc2)C(=O)/C1=C/c1cc(C)n(C2CC2)c1C | 28% | -3% | -7% | -11% | -10% | -68*
C[n+]1ccc(/C=C/c2ccccc2O)c2ccccc21 | -14% | -17% | -18% | -13% | -12% | -97*
COC(=O)C(C)N1C(=O)S/C(=C/c2cc(C)n(C(C)C)c2C)C1=O (stereo not drawn) | -23% | -4% | 10µM* | x | x | 14
C=CC(=O)Nc1cccc(Oc2cc(Cl)nc3[nH]ccc23)c1 | u | x | u | 1.6µM* | u | -17
COc1ccc(Cl)cc1NC(=O)c1cnc2n(c1=O)CCS2 | -3% | -1% | 4% | u | 2.2µM* | 7
C/C(N)=C(/C#N)C(=O)CSc1nc2ccccc2c(=O)n1Cc1ccc(C)cc1 | -25% | -12% | -8% | u | -30% | u
COc1cc2nc(N3CCN(c4cc(C)ccc4C)CC3)nc(N)c2cc1OC | 25µM* | -14% | 7.1µM* | 10µM* | u | -98*
COC(=O)C1=C(c2ccc(OC(F)(F)F)cc2)C[C@@H]2CC[C@H]1N2C(=O)NCc1ccc(F)cc1 | 0% | x | u | u | -2% | -21
C[C@@]1(C(NC(=O)c2ccc(-c3ccccc3)cc2)c2ccc(Cl)cc2)C[C@H]1C1CCCCC1 (stereo partly drawn) | x | 5% | x | x | x | x
COc1ccc(C(=O)N2CCC3(CC2)c2ccccc2[C@@H](NC(=O)c2ccccn2)[C@@H]3OC)c(O)c1 | 47% | x | x | -2% | -19% | x
COc1ccc(C(=O)N2CCn3c(nnc3C(=O)N3CCCCC3)C2)cc1 | x | x | x | x | x | 8
O=C(O)COc1ccc(/C=C/c2ccc3cccc([N+](=O)[O-])c3n2)cc1 | 0% | -18% | 36% | -4% | -15% | -30
Cc1nn(-c2ccccc2)c(Cl)c1/C=N/Nc1ccc(Cl)c(C(=O)O)c1 | 10µM* | 1% | 8% | -8% | -7% | 139
Cc1cc(N=Cc2c(O)n(-c3cccc(Cl)c3)c(=O)c3ccccc23)no1 | -18% | 2% | 16% | -13% | -17% | -60*
CCCCc1nc2ccccc2n2c(-c3ccc(C)cc3)c3c(=O)n(C)c(=O)n(C)c3c12 | -4% | x | x | 2% | -12% | 9
Cc1ccc(Cl)cc1N1CCN(C(=O)CCS(=O)(=O)c2cc(Br)cc3c2N(C(=O)C2CC2)CC3)CC1 | -12% | x | x | -17% | -22% | -35
C=CCn1c(=O)c(C(=O)NCCc2ccccc2)c(O)c2ccccc21 | x | -5% | u | -13% | i | u
